The source made the active and inactive calls. The calls were made as follows: active = hit-call score of the fitted dose curve at least 0.9, where 1 is the maximum; inactive = score below 0.9.
Key:
[1] = ATG_CRE_CIS: Attagene CIS-FACTORIAL HepG2 Assay for human cAMP Responsive Element (CRE) binding protein 3 (AID 2282926); conditions: HepG2 CRE cis-reporter, Attagene multiplexed mRNA; actives raise or lower the signal
Procedure, shortened: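 Transfected HepG2 were treated for 24 hours, then RNA was extracted and reporter cDNA amplified with sequence-specific primers. Labelled fragments were separated by capillary electrophoresis, and the CRE signal was fitted bidirectionally with DMSO as baseline.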

[2] = target: CCAAT/enhancer-binding protein beta (Homo sapiens) (UniProt P17676); test: ATG_C_EBP_CIS: Attagene CIS-FACTORIAL HepG2 Assay for human CCAAT/Enhancer Binding Protein (C/EBP) beta (AID 2282927); conditions: HepG2 Attagene cis-factorial transcription factor reporter; actives raise or lower the signal
Procedure, shortened: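 Endogenous C/EBPb-driven reporter transcripts measured in transfected human HepG2 cells at 24 h via RT-PCR and capillary electrophoresis of labelled fragments. Activity fitted in both directions relative to DMSO baseline.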

[3] = ATG_CMV_CIS: Attagene CIS-FACTORIAL HepG2 Assay for human CMV (Internal Marker) (AID 2282928); conditions: HepG2 CMV promoter reporter, transcription factor profiling; actives raise or lower the signal;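 also: endpoint acts as a background internal control marker rather than a target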
Procedure, shortened: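 CMV internal-marker background readout in transiently transfected HepG2 cells bearing cis-regulated reporter units. Reporter mRNA is measured 24 h after dosing by RT-PCR and capillary electrophoresis, with bidirectional fitting against DMSO.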

[4] = ATG_DR4_LXR_CIS: Attagene CIS-FACTORIAL HepG2 Assay for human Liver X Receptor (LXR), DR4 submotif (AID 2282929); conditions: HepG2 Attagene DR4 cis-reporter, mRNA transcription; actives raise or lower the signal
Procedure, shortened: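 Total RNA from 24 h-treated, MRTU-transfected HepG2 cells underwent reverse transcription, PCR, fluorescent primer extension and restriction digestion before capillary electrophoresis. Both increases and decreases in reporter signal were fitted against DMSO.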

[5] = target: Aryl hydrocarbon receptor (Homo sapiens) (UniProt P35869); test: ATG_Ahr_CIS: Attagene CIS-FACTORIAL HepG2 Assay for human Aryl Hydrocarbon Receptor (Ahr) (AID 2282930); conditions: HepG2 AhR cis-factorial reporter transcription; actives raise or lower the signal
Procedure, shortened: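 Reporter mRNA levels, quantified by RT-PCR and fluorescent capillary electrophoresis, reflect endogenous AhR transcriptional activity in HepG2 cells carrying transfected cis-promoter reporter constructs. Readout at 24 h post-dose; gain or loss fitted against DMSO baseline.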

[6] = ATG_AP_1_CIS: Attagene CIS-FACTORIAL HepG2 Assay for human Activator Protein 1 (AP-1) (AID 2282931); conditions: HepG2 Attagene cis-factorial AP-1 reporter mRNA; actives raise or lower the signal
Procedure, shortened: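 HepG2, transient cis-reporter transfection; 24 h; readout RT-PCR/CE fluorescence; DMSO baseline, gain and loss fitted.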

[7] = ATG_AP_2_CIS: Attagene CIS-FACTORIAL HepG2 Assay for human Activator Protein 2 (AP-2) (AID 2282932); conditions: HepG2 AP-2 cis-reporter, Attagene transcription factor profiling; actives raise or lower the signal
Procedure, shortened: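 Step one: transient transfection of HepG2 with reporter transcription units. Step two: 24 h chemical exposure. Step three: RNA extraction, RT-PCR, labelled fragment analysis by capillary electrophoresis; DMSO serves as baseline.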

[8] = ATG_BRE_CIS: Attagene CIS-FACTORIAL HepG2 Assay for human Bone Morphogenetic Protein (BMP) Response Element (BRE) (AID 2282933); conditions: HepG2 BMP response element reporter, Attagene transcription factor profiling; actives raise or lower the signal
Procedure, shortened: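 HepG2 cells transiently transfected with multiplexed cis-element reporter units were dosed with chemical for 24 h. Reporter mRNA was measured by RT-PCR with fluorescent labelling, HpaI digestion and capillary electrophoresis; bidirectional fitting relative to DMSO.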

[9] = target: Retinoic acid receptor alpha (Homo sapiens) (UniProt P10276); test: ATG_DR5_RAR_CIS: Attagene CIS-FACTORIAL HepG2 Assay for human Retinoic Acid Receptor Alpha (RARE), DR5 submotif (AID 2282934); conditions: HepG2 Attagene cis-factorial RARE DR5 reporter, mRNA; actives raise or lower the signal
Procedure, shortened: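 Reporter transcripts from a DR5-regulated unit, measured via RT-PCR plus capillary electrophoresis, reflect endogenous RAR activity in transiently transfected human HepG2 liver cells. Exposure lasted 24 h; gain or loss of signal scored against DMSO.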

[10] = target: Transcription factor E2F1 (Homo sapiens) (UniProt Q01094); test: ATG_E2F_CIS: Attagene CIS-FACTORIAL HepG2 Assay for human E2F Transcription Factor 1 (AID 2282935); conditions: HepG2 Attagene cis-reporter, E2F reporter RNA transcripts; actives raise or lower the signal
Procedure, shortened: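 Total RNA from 24 h-treated, reporter-transfected HepG2 cells undergoes DNase I treatment, oligo(dT) reverse transcription, PCR and 6-FAM primer extension before capillary electrophoresis.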

[11] = ATG_E_Box_CIS: Attagene CIS-FACTORIAL HepG2 Assay for human Enhancer Box (E-box) (AID 2282936); conditions: HepG2 E-box cis-reporter transcription, actives raise or lower the signal
Procedure, shortened: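 DMSO served as negative control and baseline for bidirectional fitting. Human hepatoma HepG2 cells, transiently transfected with cis-reporter constructs, were dosed 24 h; reporter mRNA read by RT-PCR and capillary electrophoresis.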

[12] = ATG_M_61_CIS: Attagene CIS-FACTORIAL HepG2 Assay for M61 Transcription Factor (Internal Marker) (AID 2282937); conditions: HepG2 Attagene CIS-FACTORIAL M61 internal marker reporter; actives raise or lower the signal
Procedure, shortened: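 Transfect HepG2 with MRTUs; dose 24 h; isolate RNA; reverse-transcribe with DNase I treatment; PCR-amplify, FAM-label and cut with HpaI for 2 h at 37 C; resolve by CE. Bidirectional fitting against DMSO.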

[13] = ATG_EGR_CIS: Attagene CIS-FACTORIAL HepG2 Assay for human Early Growth Response 1 (EGR1) (AID 2282938); conditions: HepG2 Attagene CIS-FACTORIAL EGR reporter mRNA; actives raise or lower the signal
Procedure, shortened: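 After a 24 h treatment of transiently transfected HepG2 cells, total RNA was reverse-transcribed and reporter sequences PCR-amplified, labelled and run on capillary electrophoresis. Reporters sit under cis-regulatory promoters sensing endogenous factors.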

[14] = ATG_M_19_CIS: Attagene CIS-FACTORIAL HepG2 Assay for M19 Transcription Factor (Internal Marker) (AID 2282939); conditions: HepG2 Attagene CIS-FACTORIAL M19 internal marker reporter; actives raise or lower the signal
Procedure, shortened: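 HepG2 cells transiently transfected with cis-regulated multiple reporter transcription units were dosed for 24 h; reporter mRNA was quantified by RT-PCR, 6-FAM primer-extension labelling, HpaI digestion and capillary electrophoresis, with bidirectional fitting against DMSO baseline.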

[15] = ATG_ERE_CIS: Attagene CIS-FACTORIAL HepG2 Assay for Estrogen Response Element (ERE) (AID 2282940); conditions: HepG2 ERE cis-reporter, Attagene RNA transcript; actives raise or lower the signal
Procedure, shortened: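 HepG2 cells transiently transfected with cis-promoter-driven multiplexed reporter transcription units report endogenous TF activity. After 24 h compound exposure, reporter mRNA is quantified by RT-PCR with capillary electrophoresis fluorescence; bidirectional fitting versus DMSO baseline.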

[16] = ATG_Ets_CIS: Attagene CIS-FACTORIAL HepG2 Assay for human Erythroblast Transformation Specific (ETS) (AID 2282941); conditions: HepG2 ETS cis-reporter transcription, actives raise or lower the signal
Procedure, shortened: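 HepG2 cells transfected with multiple cis-regulated reporter units measuring endogenous ETS-driven transcription, 24 h after dosing. Reporter mRNA quantified by RT-PCR with capillary electrophoresis; bidirectional fit relative to DMSO.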

[17] = target: Hepatocyte nuclear factor 3-beta (Homo sapiens) (UniProt Q9Y261); test: ATG_FoxA2_CIS: Attagene CIS-FACTORIAL HepG2 Assay for human Forkhead box A2 (FOXA2) (AID 2282942); conditions: HepG2 cis-reporter transcription factor activity, 24 h; actives raise or lower the signal
Procedure, shortened: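 24 h dosing of HepG2 bearing cis-reporter constructs; mRNA readout by RT-PCR/CE fluorescence; bidirectional fit, DMSO baseline.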

[18] = ATG_FoxO_CIS: Attagene CIS-FACTORIAL HepG2 Assay for human Forkhead box O (FoxO) (AID 2282943); conditions: HepG2 Attagene cis-reporter, FoxO element, mRNA; actives raise or lower the signal
Procedure, shortened: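 Endogenous transcription factor activity read from multiplexed cis-promoter reporter transcripts in transiently transfected HepG2, 24 h after dosing. Reporter RNA measured via RT-PCR plus capillary electrophoresis of FAM-labeled products; gain or loss relative to DMSO.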

[19] = ATG_GATA_CIS: Attagene CIS-FACTORIAL HepG2 Assay for human GATA Binding Protein (AID 2282944); conditions: HepG2 GATA cis-element reporter, Attagene multiplex mRNA; actives raise or lower the signal
Procedure, shortened: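 HepG2 cells transiently transfected with multiplexed cis-element reporter units reflecting endogenous transcription factor activity; reporter mRNA measured after 24 h dosing by RT-PCR, 6-FAM labeling, HpaI digestion and capillary electrophoresis. Bidirectional fitting versus DMSO baseline.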

[20] = ATG_GLI_CIS: Attagene CIS-FACTORIAL HepG2 Assay for human Zinc Finger Protein GLI1 (AID 2282945); conditions: HepG2, Attagene cis-factorial reporter mRNA, GLI element; actives raise or lower the signal
Procedure, shortened: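 Bidirectional curve fits relative to DMSO, using reporter mRNA levels from RT-PCR plus capillary electrophoresis. Cells were HepG2 transiently carrying cis-regulated reporter constructs, harvested 24 h after dosing.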

Measured: outcome

Chain of Transcription factor E2F1 (Homo sapiens) (Q01094 whole entry, looked up): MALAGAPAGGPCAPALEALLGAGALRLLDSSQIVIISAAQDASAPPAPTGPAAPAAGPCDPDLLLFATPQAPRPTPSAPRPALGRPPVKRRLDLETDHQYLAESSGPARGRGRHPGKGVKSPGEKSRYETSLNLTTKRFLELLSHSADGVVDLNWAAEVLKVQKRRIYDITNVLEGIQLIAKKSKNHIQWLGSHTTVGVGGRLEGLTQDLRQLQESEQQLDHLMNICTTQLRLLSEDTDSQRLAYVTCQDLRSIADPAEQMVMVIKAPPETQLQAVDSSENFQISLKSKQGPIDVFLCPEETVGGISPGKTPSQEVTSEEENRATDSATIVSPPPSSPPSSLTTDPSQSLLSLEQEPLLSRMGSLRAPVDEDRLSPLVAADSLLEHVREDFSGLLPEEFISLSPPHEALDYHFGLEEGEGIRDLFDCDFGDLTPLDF
Chain of CCAAT/enhancer-binding protein beta (Homo sapiens) (P17676 whole entry, looked up, the tested form may be a part): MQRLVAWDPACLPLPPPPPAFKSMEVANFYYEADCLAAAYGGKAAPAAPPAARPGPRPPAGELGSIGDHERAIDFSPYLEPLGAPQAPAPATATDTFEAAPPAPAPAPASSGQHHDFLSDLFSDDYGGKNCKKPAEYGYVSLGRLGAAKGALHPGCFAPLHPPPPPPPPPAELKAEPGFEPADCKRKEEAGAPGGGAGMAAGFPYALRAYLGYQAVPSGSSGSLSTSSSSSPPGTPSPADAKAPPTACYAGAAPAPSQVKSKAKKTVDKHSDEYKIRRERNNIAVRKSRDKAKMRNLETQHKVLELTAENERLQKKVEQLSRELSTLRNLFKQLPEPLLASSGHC
Chain of Hepatocyte nuclear factor 3-beta (Homo sapiens) (Q9Y261 whole entry, looked up): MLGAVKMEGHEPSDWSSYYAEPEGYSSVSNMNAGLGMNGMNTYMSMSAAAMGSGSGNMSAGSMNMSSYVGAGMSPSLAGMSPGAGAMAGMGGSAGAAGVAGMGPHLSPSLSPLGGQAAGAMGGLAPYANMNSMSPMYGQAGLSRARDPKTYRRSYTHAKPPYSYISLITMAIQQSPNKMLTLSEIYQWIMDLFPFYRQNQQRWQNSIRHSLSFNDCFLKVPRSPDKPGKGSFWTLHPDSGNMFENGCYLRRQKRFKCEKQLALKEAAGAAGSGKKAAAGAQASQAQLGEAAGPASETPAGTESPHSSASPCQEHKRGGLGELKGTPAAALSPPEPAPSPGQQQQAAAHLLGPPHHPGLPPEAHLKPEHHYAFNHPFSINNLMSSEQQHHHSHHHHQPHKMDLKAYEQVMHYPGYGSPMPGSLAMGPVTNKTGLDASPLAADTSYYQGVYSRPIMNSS
Chain of Retinoic acid receptor alpha (Homo sapiens) (P10276 whole entry, looked up): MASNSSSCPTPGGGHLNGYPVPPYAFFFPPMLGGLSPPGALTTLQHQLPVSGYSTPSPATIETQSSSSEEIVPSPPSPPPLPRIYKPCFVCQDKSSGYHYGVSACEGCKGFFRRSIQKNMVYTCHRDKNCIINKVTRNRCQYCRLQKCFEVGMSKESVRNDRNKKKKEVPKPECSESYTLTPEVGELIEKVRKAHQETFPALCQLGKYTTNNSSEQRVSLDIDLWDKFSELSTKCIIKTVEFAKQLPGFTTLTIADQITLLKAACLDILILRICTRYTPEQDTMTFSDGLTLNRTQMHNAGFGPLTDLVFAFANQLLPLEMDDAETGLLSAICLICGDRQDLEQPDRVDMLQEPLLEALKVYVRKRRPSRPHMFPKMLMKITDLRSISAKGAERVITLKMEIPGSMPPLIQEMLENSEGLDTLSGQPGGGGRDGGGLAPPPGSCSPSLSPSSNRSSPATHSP
Chain of Aryl hydrocarbon receptor (Homo sapiens) (P35869 whole entry, looked up): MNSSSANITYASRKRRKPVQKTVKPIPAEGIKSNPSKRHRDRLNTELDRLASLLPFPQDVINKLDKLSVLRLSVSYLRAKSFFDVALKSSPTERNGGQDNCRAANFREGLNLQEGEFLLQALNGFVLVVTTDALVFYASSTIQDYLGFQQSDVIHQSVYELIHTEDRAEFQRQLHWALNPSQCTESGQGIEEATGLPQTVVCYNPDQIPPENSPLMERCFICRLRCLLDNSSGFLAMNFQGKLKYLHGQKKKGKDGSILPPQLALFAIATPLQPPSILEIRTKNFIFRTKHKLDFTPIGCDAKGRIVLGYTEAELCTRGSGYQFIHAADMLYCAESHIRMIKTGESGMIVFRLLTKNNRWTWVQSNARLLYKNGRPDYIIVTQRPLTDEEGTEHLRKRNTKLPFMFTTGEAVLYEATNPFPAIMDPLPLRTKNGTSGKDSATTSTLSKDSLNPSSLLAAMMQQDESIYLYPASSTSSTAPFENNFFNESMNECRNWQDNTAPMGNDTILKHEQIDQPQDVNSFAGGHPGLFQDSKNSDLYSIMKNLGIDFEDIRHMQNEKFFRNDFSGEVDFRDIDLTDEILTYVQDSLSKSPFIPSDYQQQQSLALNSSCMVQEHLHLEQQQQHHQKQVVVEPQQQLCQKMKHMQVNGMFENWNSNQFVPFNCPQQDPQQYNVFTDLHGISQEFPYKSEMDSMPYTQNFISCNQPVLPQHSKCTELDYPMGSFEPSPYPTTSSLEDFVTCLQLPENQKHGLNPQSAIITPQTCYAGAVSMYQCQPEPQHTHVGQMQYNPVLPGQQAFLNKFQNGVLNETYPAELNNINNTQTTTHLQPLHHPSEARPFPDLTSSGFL

CCCCCCCCO[C@@H]1O[C@H](CO)[C@@H](O)[C@H](O)[C@H]1O
inactive: all assays above

Nc1cccc(C(F)(F)F)c1
inactive: all assays above

CCCC(=O)OCc1ccccc1
inactive: all assays above

Source: PubChem BioAssay (EPA / NIEHS)
